PubChem BioAssay (NCI)
This is part of a sample that, as a whole, favours compounds with a hit. Of some 79,000 tested, about 15% had one in any assay. Values without a mark were called inactive. Active and inactive are the calls of the source. Rule as the data show it: active = growth inhibition above about 70%; inactive = the rest.

Legend:
[1] = NCI Yeast Anticancer Drug Screen. Data for the rad50 strain (AID 155);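 also: 0% = growth of vehicle-only cultures of the same strain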; details: S. cerevisiae rad50 strain growth inhibition; at 50.0 µM; stronger effect = higher value
Method in brief: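 Genetically altered yeast (DNA repair pathway); compound treatment; growth inhibition vs vehicle ctrl.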

[2] = NCI Yeast Anticancer Drug Screen. Data for the mec2-1 strain (AID 157); details: S. cerevisiae mec2-1 strain, at 50.0 µM, stronger effect = higher value
Method in brief: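 Growth inhibition is read against vehicle-treated controls after compound exposure of the mec2-1 yeast strain, which is defective in DNA damage repair or cell cycle control.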

[3] = NCI Yeast Anticancer Drug Screen. Data for the sgs1 mgt1 strain (AID 161);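 also: 0% = growth of cultures given vehicle only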; details: S. cerevisiae sgs1 mgt1 strain, at 50.0 µM, stronger effect = higher value
Method in brief: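 This yeast growth screen uses a strain with defined DNA-repair lesions; compound-treated growth is compared with vehicle-treated growth.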

[4] = NCI Yeast Anticancer Drug Screen. Data for the cln2 rad14 strain (AID 165);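 also: 0% = growth equal to vehicle treated cultures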; details: S. cerevisiae cln2 rad14 strain, at 50.0 µM, stronger effect = higher value
Method in brief: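 Growth inhibition, relative to vehicle-treated controls, is the read-out. The test organism is a yeast strain with defined genetic alterations, cln2 rad14.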

[5] = NCI Yeast Anticancer Drug Screen. Data for the bub3 strain (AID 167); details: S. cerevisiae bub3 mutant strain, at 50.0 µM, stronger effect = higher value
Method in brief: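 Yeast carrying a defined mutation is treated with each compound, and growth is compared with that of vehicle-exposed cells to give inhibition.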

[6] = NCI Yeast Anticancer Drug Screen. Data for the mlh1 rad18 strain (AID 175); details: S. cerevisiae mlh1 rad18 strain growth inhibition; at 50.0 µM; stronger effect = higher value
Method in brief: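 Cells of a genetically altered yeast strain, deficient in DNA damage repair, were treated with compound. Their growth was then compared with that of vehicle-treated cultures to give inhibition.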

SMILES: C(=C\P(c1ccccc1)c1ccccc1)/P(/C=C/P(c1ccccc1)c1ccccc1)c1ccccc1
- growth inhibition [1]: -18.4%
- growth inhibition [2]: -14.8%
- growth inhibition [3]: -42.1%
- growth inhibition [4]: 8.15%
- growth inhibition [5]: -18.9%
- growth inhibition [6]: -28.1%

SMILES: O=C([O-])C[n+]1ccccc1/C=C/c1ccccc1
- growth inhibition [1]: -19.2%
- growth inhibition [2]: 1.8%
- growth inhibition [3]: -23.1%
- growth inhibition [4]: -15.2%
- growth inhibition [5]: -7.75%
- growth inhibition [6]: -23.9%

SMILES: Cc1nc2nncn2c(=O)[nH]1
- growth inhibition [1]: 9.35%
- growth inhibition [2]: -0.4%
- growth inhibition [3]: 31.8%
- growth inhibition [4]: 15.4%
- growth inhibition [5]: 6.1%
- growth inhibition [6]: 17.9%

SMILES: Cc1no[n+]([O-])c1NC(=O)OCc1ccccc1
- growth inhibition [1]: -1.8%
- growth inhibition [2]: -11%
- growth inhibition [3]: -2.6%
- growth inhibition [4]: -37.8%
- growth inhibition [5]: -15.3%
- growth inhibition [6]: 6.9%

SMILES: C#CCN(C)Cc1cc(OC)c(OC)c(OC)c1
- growth inhibition [1]: -43.2%
- growth inhibition [2]: -0.75%
- growth inhibition [3]: 6.55%
- growth inhibition [4]: -10.9%
- growth inhibition [5]: 7.65%
- growth inhibition [6]: 14.4%

SMILES: OCCCC1CCN(CCO)CC1
- growth inhibition [1]: -22.2%
- growth inhibition [2]: -27.5%
- growth inhibition [3]: -18.8%
- growth inhibition [4]: 1.3%
- growth inhibition [5]: -8.7%
- growth inhibition [6]: -10.3%

SMILES: Cn1c(=O)c2c(nc(/N=C/c3ccncc3)n2C)n(C)c1=O
- growth inhibition [1]: -3.35%
- growth inhibition [2]: -5.95%
- growth inhibition [3]: -5.9%
- growth inhibition [4]: -75.7%
- growth inhibition [5]: -16.8%
- growth inhibition [6]: -2.85%

SMILES: CC(SC(C)C(=O)N/N=C/C=C\c1ccccc1)C(=O)N/N=C\C=C\c1ccccc1 (stereo not given)
- growth inhibition [1]: 15.1%
- growth inhibition [2]: 5%
- growth inhibition [3]: 1.05%
- growth inhibition [4]: 7.8%
- growth inhibition [5]: 4.05%
- growth inhibition [6]: 33.7%

SMILES: CCOC(=O)C1C(=O)CC(=O)C(C(=O)OCC)C1C1CC=CCC1 (stereo not given)
- growth inhibition [1]: 51%
- growth inhibition [2]: 69.5%
- growth inhibition [3]: 78.5% (active)
- growth inhibition [4]: 38.7%
- growth inhibition [5]: 70.7% (active)
- growth inhibition [6]: 78.5% (active)

SMILES: O=C(O)CC1OCC=C2C[N+]3([O-])CCC45c6ccccc6NC4C1C2CC53 (stereo not given)
- growth inhibition [1]: -1.5%
- growth inhibition [2]: 19.7%
- growth inhibition [3]: -16.1%
- growth inhibition [4]: -31.9%
- growth inhibition [5]: -35.4%
- growth inhibition [6]: 10.6%

SMILES: C=C1CC(CC(=O)C(C)CC2CC(=C)C(=O)O2)OC1=O (stereo not given)
- growth inhibition [1]: 14.1%
- growth inhibition [2]: -30.9%
- growth inhibition [3]: 14.9%
- growth inhibition [4]: 8.4%
- growth inhibition [5]: 24.5%
- growth inhibition [6]: 26.3%

SMILES: CC1=C(C(=O)NC2CCCCC2)CC(C(=O)NC2CCCCC2)=C(C)N1
- growth inhibition [1]: -16.6%
- growth inhibition [2]: -25.6%
- growth inhibition [3]: -26.2%
- growth inhibition [4]: -21.1%
- growth inhibition [5]: -17.3%
- growth inhibition [6]: -61.9%

SMILES: CCCCOC(=O)OCCOCCOC(=O)OCCCC
- growth inhibition [1]: -7.75%
- growth inhibition [2]: 3.1%
- growth inhibition [3]: 2.6%
- growth inhibition [4]: -70.8%
- growth inhibition [5]: -9.2%
- growth inhibition [6]: 0.35%

SMILES: Cc1cc(C)c2c(=O)n(-c3ccc(Br)cc3)c(=S)n(-c3ccc(Br)cc3)c2n1
- growth inhibition [1]: 19.2%
- growth inhibition [2]: 4.35%
- growth inhibition [3]: -3.2%
- growth inhibition [4]: 12.8%
- growth inhibition [5]: -3.85%
- growth inhibition [6]: 23.5%

SMILES: C=CCc1oc(C)nc1CCCC
- growth inhibition [1]: 0.2%
- growth inhibition [2]: -0.1%
- growth inhibition [3]: 16.7%
- growth inhibition [4]: 27.4%
- growth inhibition [5]: 5.85%
- growth inhibition [6]: 23.3%

SMILES: CCCCCCCCCCCCCCCCSC1=C(Cl)C(=O)C(OC)=C(OC)C1=O
- growth inhibition [1]: 25.6%
- growth inhibition [2]: -4.7%
- growth inhibition [3]: 21.1%
- growth inhibition [4]: -26%
- growth inhibition [5]: 0.25%
- growth inhibition [6]: 9.4%

SMILES: O=C(NC(=O)C1(C(=O)O)CCCC1)Nc1ccccc1
- growth inhibition [1]: 7.95%
- growth inhibition [2]: -7.05%
- growth inhibition [3]: 6.4%
- growth inhibition [4]: -39.1%
- growth inhibition [5]: 27.4%
- growth inhibition [6]: -9.15%

SMILES: COC(=O)[C@@H]1[C@H](OC(C)=O)CCC2[C@@]3(C[C@@H](c4ccoc4)O[C@@H]3OC)[C@H](C)CC[C@]21C(=O)OC (stereo not given in full)
- growth inhibition [1]: -12.4%
- growth inhibition [2]: -5.1%
- growth inhibition [3]: -39%
- growth inhibition [4]: -8.7%
- growth inhibition [5]: -36.9%
- growth inhibition [6]: -37.5%

SMILES: C=CCOC(=O)C1CCCCC1C(=O)OCC=C (stereo not given)
- growth inhibition [1]: 1.45%
- growth inhibition [2]: -1.65%
- growth inhibition [3]: 1.4%
- growth inhibition [4]: 3.3%
- growth inhibition [5]: 21.6%
- growth inhibition [6]: 1.9%

SMILES: CCCCCCCCCCCCCCCC(=O)Oc1ccc(/C(CC)=C(/CC)c2ccc(OC(=O)CCCCCCCCCCCCCCC)cc2)cc1
- growth inhibition [1]: 16.1%
- growth inhibition [2]: -8.1%
- growth inhibition [3]: 8.55%
- growth inhibition [4]: 1.85%
- growth inhibition [5]: 8.65%
- growth inhibition [6]: 4.25%
